Assay results published in PubChem BioAssay AID686979 (National Center for Advancing Translational Sciences (NCATS), 2013).
Among all 420,000 compounds or so, about 50,000 (12%) were called active. Inconclusive results (about 26%) are left out. Calls come from the whole dose curve; as a rule, active = well fitted inhibition curve with a large enough effect; inconclusive = small, poorly fitted or top-dose-only effect; inactive = flat fitted curve, though single readings scatter. The sample as a whole holds a higher share of actives than the screen did.

Assay: qHTS for Inhibitors of human tyrosyl-DNA phosphodiesterase 1 (TDP1): qHTS in cells in presence of CPT; note: nearly all actives have a fitted effect of over 55% in size
Conditions: chicken DT40 Tdp1-/-;hTDP1 cells + 20 nM CPT, ATP luminescence, 48 h; series mostly up to 46.2 µM; activity change, negative = growth inhibition: at the top concentration
Method in brief: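 Cell growth measured by CellTiter-Glo luminescence after a minimum 48 h, 37 C compound exposure with 20 nM CPT in Tdp1-knockout DT40 cells stably expressing hTDP1, seeded 400/well; qHTS titration format.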
% is set by controls: 0 for no effect and ±100 for the full control effect; potency is the fitted concentration of half-maximal effect.

Compound | Potency | activity change, negative = growth inhibition
C[C@]12CCC3C(CC[C@H]4C[C@@H](O)CC[C@]34C)C1CC[C@@H]2O (some centres not stated) |  | -6.05% (inactive)
C/C(=C\C=C/[C@@H](C)C(=O)O)[C@H]1CN[C@H](C(=O)O)[C@@H]1CC(=O)O |  | -0.395% (inactive)
COc1ccc2c(c1O)-c1cccc3c1[C@@H](C2)N(C)CC3 |  | 4.93% (inactive)
c1ccc(C(CN2CCCCC2)c2ccccc2)cc1 |  | -0.305% (inactive)
O=C(O)c1cc[c]([Sb](=[O])([OH])[OH])cc1[N+](=O)[O-] |  | -6.27% (inactive)
CC(C)(c1ccc(OC[C@@H]2CO2)cc1)c1ccc(OC[C@H]2CO2)cc1 | 10.6 µM (active) | 
Cc1cc(N2C(=O)C3CCCN3C2c2ccc(Cl)c(Cl)c2)no1 (configuration not stated) |  | 6.24% (inactive)
O=c1[nH]c(=O)n(CCc2ccccc2)c(O)c1/C=N/N1CCOCC1 |  | 16.1% (inactive)
COC1CC(OC2CC[C@@]3(C=O)C4CC[C@]5(C)C(C6=CC(=O)OC6)CC[C@@]5(O)C4CC[C@]3(O)C2)OC(C)C1O (some centres not stated) | 1.3 µM (active) | 
CCOCCc1c(O)[nH]c(=S)[nH]c1=O | inactive | 
CC/C(=N\NC(=O)c1ccccc1O)c1c(O)n(Cc2ccccc2)c(=O)[nH]c1=O |  | -27.5% (inactive)
CC1CCC(N(C)C2CCN(C)CC2)CC1 (configuration not stated) |  | -14.5% (inactive)
C[C@@H]1CC[C@@]2(OC1)O[C@H]1C[C@H]3[C@@H]4CC=C5C[C@@H](O)[C@H](O)C[C@]5(C)C4CC[C@]3(C)[C@H]1[C@@H]2C (some centres not stated) | 20.6 µM (active) | 
Cc1cccc(NC(=O)OC2CN3CCC2CC3)c1 (configuration not stated) |  | 8.88% (inactive)
Cc1ccc(Cl)cc1N1CCN(C(=O)C2CCC(CNS(=O)(=O)c3cccs3)CC2)CC1 (configuration not stated) | 20.6 µM (active) | 
CC(C)c1ccc(OCC(=O)N2CCN(C)CC2)c(Br)c1 |  | -2.53% (inactive)
Cc1ccc(-n2c(O)c(C=NCC3CCCO3)c(=O)[nH]c2=O)c(C)c1 (configuration not stated) | inactive | 
CCOP(=S)(OCC)SCOC(=O)NCC(=O)OC |  | -6.7% (inactive)
COc1ccc(Cn2c(O)c(/C=C3/C=CC=N3)c(=O)[nH]c2=O)cc1 | 20.6 µM (active) | 
CCN1C(=O)NC(=O)C2(CCCC2)C1=O |  | 4.76% (inactive)
Cc1nc2ccccc2c(=O)n1-c1ccc(Cl)cc1Cl | 13 µM (active) | 
CCN1CC2C3CCC(C)(O3)C2C1 (configuration not stated) |  | 3.51% (inactive)
O=c1[nH]c(=S)n(C2CC2)c(O)c1/C=N/N1CCOCC1 |  | 2.09% (inactive)
C[C@H]1CN([C@@H](C)CO)C(=O)CCCn2nncc2CO[C@H]1CN(C)C(=O)Oc1ccccc1 |  | -12.4% (inactive)
COC1C(O)C(C)OC(OC2CCC3(C=O)C(CCC4C3CCC3(C)C(C5=CC(=O)OC5)CCC43O)C2)C1O (configuration not stated) | 0.206 µM (active) | 
O=C1CC(=O)N(Cc2ccccc2)C(=O)N1CCCCCCN1C(=O)CC(=O)N(Cc2ccccc2)C1=O |  | 20.6% (inactive)
CC[N+](CC)(CC)CCCCCCCCCC[N+](CC)(CC)CC |  | 8.35% (inactive)
